Assay results from the supplement of paper PMC10646978.
± gives the standard deviation.

How the values were obtained:
Settings in all cases: modulator concentration 10 µM
[1] = system: RAW-Dual (murine macrophage reporter line); assay: NF-kB reporter (SEAP) activity fold change vs agonist alone; higher = enhanced NF-kB activity
Method in brief: (§1)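 In 384-well plates holding 50 000 RAW-Dual murine macrophage reporter cells per well, compound at 10 μM final was pre-incubated for 1 hour at 37 °C, after which a PRR agonist was added overnight. Supernatant SEAP read with QUANTI-Blue at 620 nm absorbance reported NF-κB, and Lucia luciferase read with QUANTI-Luc luminescence reported IRF. Fold change values come from dividing each reporter signal by the mean of agonist-only control wells on the same plate, averaged over replicate plates with propagated errors.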

[2] = system: RAW-Dual (murine macrophage reporter line); assay: IRF reporter (Lucia luciferase) activity fold change vs agonist alone; higher = enhanced IRF activity
Method in brief: as §1

[3] = system: RAW-Dual (murine macrophage reporter line); assay: viability score (confluency relative to resting cells, overnight) (fraction); higher = more viable, active = viable (0.7 or more)
Method in brief: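 Two confluency masks, generated with IncuCyte software over all imaged wells, were applied to IncuCyte images of RAW-Dual macrophages. The cells, in 384-well plates, had been exposed overnight to 10 μM final compound. The viability score is confluency as a fraction of resting cells, and a compound met the cutoff only with both masks above 70% of resting cells.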

[4] = agonist: CpG ODN 1826 0.5 ug/mL

| SMILES | NF-kB reporter [1, 4] | NF-kB reporter ([1]; agonist: LPS 0.1 ug/mL) | NF-kB reporter ([1]; agonist: MPLA […]) | IRF reporter ([2]; agonist: 3'3'-cGAMP 10 ug/mL) | IRF reporter ([2]; agonist: LPS 0.1 ug/mL) | IRF reporter ([2]; agonist: MPLA […]) | viability score [3] |
| --- | --- | --- | --- | --- | --- | --- | --- |
| CSCCC(NC(C)=O)C(=O)N1CCC(n2c(C)nc3ccccc32)C1 (centres undefined) | 1.07 ± 0.063 | 0.96 ± 0.074 | 0.952 ± 0.025 | 0.98 ± 0.04 | 0.968 ± 0.086 | 0.957 ± 0.25 | 1 (active) |
| CCC(C)NC(=O)C(=O)Nc1cccc(C(F)(F)F)c1 (centres undefined) | 0.89 ± 0.093 | 1.05 ± 0.073 | 0.87 ± 0.052 | 1.04 ± 0.058 | 1.16 ± 0.18 | 0.959 ± 0.14 | 1.02 (active) |
| CCN(CC)c1ccc(-c2noc(CN3CCSCC3)n2)cn1 | 0.986 ± 0.055 | 1.15 ± 0.099 | 0.902 ± 0.041 | 0.983 ± 0.059 | 1.15 ± 0.14 | 1.13 ± 0.37 | 1.01 (active) |
| CC(O)Cn1cnc2c1c(=O)n(C)c(=O)n2C (centres undefined) | 1.06 ± 0.082 | 1.06 ± 0.065 | 1.01 ± 0.036 | 0.99 ± 0.07 | 0.972 ± 0.11 | 0.957 ± 0.11 | 0.998 (active) |
| CC(=O)C(C(=O)Nc1ccc(F)cc1)C(c1ccc(Cl)cc1Cl)C(C#N)C#N (centres undefined) | 0.894 ± 0.054 | 0.93 ± 0.057 | 0.915 ± 0.093 | 0.903 ± 0.04 | 1.1 ± 0.075 | 1.02 ± 0.26 | 1.01 (active) |
| NC(=O)C1CCCc2c1[nH]c1ccc(Cl)cc21 (centres undefined) | 1.07 ± 0.15 | 1.1 ± 0.14 | 0.878 ± 0.05 | 0.959 ± 0.044 | 1.19 ± 0.25 | 1.24 ± 0.098 | 0.959 (active) |
| Cc1cc2c(C)cc[n+](CCCS(=O)(=O)[O-])c2cc1C | 0.942 ± 0.078 | 1.05 ± 0.066 | 0.918 ± 0.059 | 0.946 ± 0.038 | 1.42 ± 0.09 | 1.3 ± 0.22 | 1 (active) |
| O=C1CCC(=O)N1CC(O)Cn1c2ccc(Cl)cc2c2cc(Cl)ccc21 (centres undefined) | 0.671 ± 0.035 | 0.816 ± 0.065 | 0.896 ± 0.05 | 0.839 ± 0.04 | 1.24 ± 0.25 | 1.19 ± 0.39 | 0.922 (active) |
| CC(=O)N(C=Cc1cc[n+](CCCS(=O)(=O)[O-])c2ccccc12)c1ccccc1 | 0.982 ± 0.1 | 1.05 ± 0.063 | 0.908 ± 0.094 | 1.01 ± 0.052 | 1.57 ± 0.16 | 1.25 ± 0.25 | 1.01 (active) |
| O=C(NCCCOc1cccc2cccnc12)c1cccnc1 | 0.892 ± 0.081 | 0.909 ± 0.077 | 1.11 ± 0.13 | 1 ± 0.049 | 1.17 ± 0.2 | 1.25 ± 0.39 | 0.989 (active) |
| CCc1cc(=O)oc2c(C)c(OCC(=O)c3ccc(OC)cc3)ccc12 | 0.804 ± 0.066 | 0.837 ± 0.039 | 1.06 ± 0.11 | 0.925 ± 0.062 | 1.45 ± 0.084 | 1.62 ± 0.14 | 1.01 (active) |
| CCOC(=O)C1=C(Nc2ccccc2)SC(=Cc2ccc(O)c(OCC)c2)C1=O | 1.1 ± 0.093 | 1.03 ± 0.07 | 1.15 ± 0.18 | 1.1 ± 0.036 | 1.26 ± 0.12 | 1.12 ± 0.16 | 1.01 (active) |
